Hit rate of the full screen: of about 5,500 compounds, about 2,000 (36%) were called active. Inconclusive results (about 18%) are left out. Rule as the data show it: active = normalized growth mostly below about 0.91 (no sharp cut-off); inconclusive = no clear call, values can overlap the other calls; inactive = mostly above about 0.92. Some of the results follow.
Experiment: chemical genetic growth profiling, strain panel (AID 1159580);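 also: tested at 20 µM; growth read once vehicle control cultures reached saturation at 30 °C; 1 = growth at the plate median or of vehicle wells; lower values mean less growth of the strain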
Settings: S. cerevisiae deletion strains, growth OD

**Q.** Which results are given for `CCCCCCCCCCCCCCCC(=O)OC[C@H](NC(=O)C(Cl)Cl)[C@H](O)c1ccc([N+](=O)[O-])cc1`?
**A.** normalized growth (locus YAL021C, strain ccr4, stronger effect = lower value): 0.986 (inactive); normalized growth (locus YAL026C, strain drs2, stronger effect = lower value): 0.995 (inactive); normalized growth (locus YAL030W, strain snc1, stronger effect = lower value): 1.04 (inactive); normalized growth (locus YBL061C, strain skt5, stronger effect = lower value): 1.02 (inactive); normalized growth (locus YBR009C, strain hhf1, stronger effect = lower value): 1.02 (inactive); normalized growth (locus YBR023C, strain chs3, stronger effect = lower value): 1.01 (inactive); normalized growth (locus YBR171W, strain sec66, stronger effect = lower value): 1.06 (inactive); normalized growth (locus YBR231C, strain swc5, stronger effect = lower value): 1.01 (inactive); normalized growth (locus YBR279W, strain paf1, stronger effect = lower value): 1.02 (inactive); normalized growth (locus YCL011C, strain gbp2, stronger effect = lower value): 1.03 (inactive); normalized growth (locus YCL016C, strain dcc1, stronger effect = lower value): 1 (inactive); normalized growth (locus YCL069W, strain vba3, stronger effect = lower value): 1.04 (inactive); normalized growth (locus YCR088W, strain abp1, stronger effect = lower value): 1.04 (inactive); normalized growth (locus YDL005C, strain med2, stronger effect = lower value): 1.05 (inactive); normalized growth (locus YDL040C, strain nat1, stronger effect = lower value): 1.01 (inactive); normalized growth (locus YDR001C, strain nth1, stronger effect = lower value): 1.03 (inactive); normalized growth (locus YDR069C, strain doa4, stronger effect = lower value): 0.973 (inactive); normalized growth (locus YDR137W, strain rgp1, stronger effect = lower value): 1.01 (inactive); normalized growth (locus YDR159W, strain sac3, stronger effect = lower value): 1.03 (inactive); normalized growth (locus YDR195W, strain ref2): 1.05 (inactive); normalized growth (locus YDR297W, strain sur2, stronger effect = lower value): 1.03 (inactive); normalized growth (locus YDR334W, strain swr1, stronger effect = lower value): 1.03 (inactive); normalized growth (locus YDR335W, strain msn5, stronger effect = lower value): 1.02 (inactive); normalized growth (locus YDR392W, strain spt3, stronger effect = lower value): 1.03 (inactive); normalized growth (locus YEL003W, strain gim4, stronger effect = lower value): 1.04 (inactive); normalized growth (locus YEL037C, strain rad23, stronger effect = lower value): 1.03 (inactive); normalized growth (locus YEL061C, strain CIN8 (second series), stronger effect = lower value): 1.04 (inactive); normalized growth (locus YER015W, strain faa2, stronger effect = lower value): 1 (inactive); normalized growth (locus YER016W, strain bim1, stronger effect = lower value): 1.02 (inactive); normalized growth (locus YER111C, strain swi4, stronger effect = lower value): 1.02 (inactive); normalized growth (locus YER155C, strain BEM2 (second series), stronger effect = lower value): 1.03 (inactive); normalized growth (locus YFR010W, strain ubp6, stronger effect = lower value): 1.01 (inactive); normalized growth (locus YGL167C, strain pmr1, stronger effect = lower value): 1.03 (inactive); normalized growth (locus YGL173C, strain kem1, stronger effect = lower value): 1.05 (inactive); normalized growth (locus YGL227W, strain vid30, stronger effect = lower value): 1.04 (inactive); normalized growth (locus YGL240W, strain doc1, stronger effect = lower value): 1.07 (inactive); normalized growth (locus YGL253W, strain hxk2, stronger effect = lower value): 1.01 (inactive); normalized growth (locus YHR013C, strain ard1, stronger effect = lower value): 1.07 (inactive); normalized growth (locus YHR027C, strain rpn1, stronger effect = lower value): 0.992 (inactive); normalized growth (locus YHR030C, strain SLT2, stronger effect = lower value): 0.97 (inactive); normalized growth (locus YHR079C, strain IRE1, stronger effect = lower value): 0.985 (inactive); normalized growth (locus YHR142W, strain chs7, stronger effect = lower value): 1.05 (inactive); normalized growth (locus YJL092W, strain hpr5, stronger effect = lower value): 1.04 (inactive); normalized growth (locus YJL095W, strain BCK1 (second series), stronger effect = lower value): 1.05 (inactive); normalized growth (locus YJL095W, strain BCK1, stronger effect = lower value): 0.998 (inactive); normalized growth (locus YJL115W, strain asf1, stronger effect = lower value): 1.05 (inactive); normalized growth (locus YJL129C, strain trk1, stronger effect = lower value): 1.09 (inactive); normalized growth (locus YJL154C, strain vps35, stronger effect = lower value): 1.03 (inactive); normalized growth (locus YJL164C, strain tpk1, stronger effect = lower value): 1.04 (inactive); normalized growth (locus YJL166W, strain qcr8, stronger effect = lower value): 1.03 (inactive); normalized growth (locus YJL187C, strain SWE1, stronger effect = lower value): 1.05 (inactive); normalized growth (locus YJR066W, strain TOR1, stronger effect = lower value): 0.984 (inactive); normalized growth (locus YKL160W, strain elf1, stronger effect = lower value): 1.02 (inactive); normalized growth (locus YKR026C, strain gcn3, stronger effect = lower value): 1.03 (inactive); normalized growth (locus YKR091W, strain srl3, stronger effect = lower value): 1.02 (inactive); normalized growth (locus YLL001W, strain dnm1, stronger effect = lower value): 1.02 (inactive); normalized growth (locus YLL026W, stronger effect = lower value): 1 (inactive); normalized growth (locus YLL041C, strain sdh2, stronger effect = lower value): 1.02 (inactive); normalized growth (locus YLR027C, strain aat2, stronger effect = lower value): 1.02 (inactive); normalized growth (locus YLR113W, strain HOG1, stronger effect = lower value): 0.975 (inactive); normalized growth (locus YLR221C, strain rsa3, stronger effect = lower value): 1.02 (inactive); normalized growth (locus YLR258W, strain gsy2, stronger effect = lower value): 1.03 (inactive); normalized growth (locus YLR262C, strain YPT6 (second series), stronger effect = lower value): 1.03 (inactive); normalized growth (locus YLR320W, strain mms22, stronger effect = lower value): 1.01 (inactive); normalized growth (locus YLR342W, strain FKS1, stronger effect = lower value): 1.01 (inactive); normalized growth (locus YLR357W, strain rsc2, stronger effect = lower value): 1.03 (inactive); normalized growth (locus YLR370C, strain arc18, stronger effect = lower value): 1.04 (inactive); normalized growth (locus YLR384C, strain iki3, stronger effect = lower value): 1.02 (inactive); normalized growth (locus YML120C, strain ndi1, stronger effect = lower value): 1.01 (inactive); normalized growth (locus YMR058W, strain fet3, stronger effect = lower value): 0.88 (active); normalized growth (locus YMR125W, strain sto1, stronger effect = lower value): 1.06 (inactive); normalized growth (locus YMR129W, stronger effect = lower value): 1.09 [resistant] (active); normalized growth (locus YMR205C, strain PFK2, stronger effect = lower value): 1.04 (inactive); normalized growth (locus YMR231W, strain pep5, stronger effect = lower value): 1.03 (inactive); normalized growth (locus YNL071W, strain lat1, stronger effect = lower value): 0.986 (inactive); normalized growth (locus YNL183C, strain NPR1, stronger effect = lower value): 0.927 (inactive); normalized growth (locus YNL209W, strain ssb2, stronger effect = lower value): 0.995 (inactive); normalized growth (locus YNL248C, strain rpa49, stronger effect = lower value): 1.04 (inactive); normalized growth (locus YNL322C, strain KRE1 (second series), stronger effect = lower value): 1.05 (inactive); normalized growth (locus YNR049C, strain mso1, stronger effect = lower value): 1.04 (inactive); normalized growth (locus YOR001W, strain rrp6, stronger effect = lower value): 1.03 (inactive); normalized growth (locus YOR070C, strain gyp1, stronger effect = lower value): 1.03 (inactive); normalized growth (locus YOR080W, strain dia2, stronger effect = lower value): 1.03 (inactive); normalized growth (locus YOR083W, strain WHI5, stronger effect = lower value): 1 (inactive); normalized growth (locus YOR106W, strain vam3, stronger effect = lower value): 1.02 (inactive); normalized growth (locus YOR231W, strain MKK1, stronger effect = lower value): 0.997 (inactive); normalized growth (locus YOR265W, strain rbl2, stronger effect = lower value): 1.02 (inactive); normalized growth (locus YOR270C, strain vph1, stronger effect = lower value): 1 (inactive); normalized growth (locus YOR290C, strain snf2, stronger effect = lower value): 0.999 (inactive); normalized growth (locus YPL051W, strain arl3, stronger effect = lower value): 0.999 (inactive); normalized growth (locus YPL078C, strain atp4, stronger effect = lower value): 1.04 (inactive); normalized growth (locus YPL106C, strain sse1, stronger effect = lower value): 1.08 (inactive); normalized growth (locus YPL240C, strain hsp82, stronger effect = lower value): 1.05 (inactive); normalized growth (locus YPL256C, strain CLN2, stronger effect = lower value): 1.01 (inactive)

From PubChem BioAssay AID1159580 (chemical genetic matrix, 2015)
